# Source: PubChem BioAssay
# An excerpt weighted towards active compounds, which were near 17% of everything screened.
# DT40 TDP1 CPT = DT40-hTDP1 cell growth loss with CPT; chicken DT40 Tdp1-/-;hTDP1 cells + 20 nM CPT, ATP luminescence, 48 h; Potency, µM (titrated, usually from 46.2 µM), for inactives: top-dose activity change, negative = growth inhibition, usual class: inhibitors; 12% of 420,000 active; AID 686979; also: % is scaled to controls: 0 for no effect and ±100 for the full control effect; nearly all actives have a fitted effect of over 55% in size
#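 Cell growth measured by CellTiter-Glo luminescence after a minimum 48 h, 37 C compound exposure with 20 nM CPT in Tdp1-knockout DT40 cells stably expressing hTDP1, seeded 400/well; qHTS titration format.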
# ATXN2 expr inh = reduces ATXN2 reporter expression in HEK-293 cells; 0.72% of 360,000 active; HEK-293 ATXN2-luciferase reporter, luminescence, 24 h; Potency, µM (highest dose often 57 µM), for the others: at the top dose activity change, negative = inhibition, most hits filed as inhibitors; also: % is scaled to controls: 0 for no effect and ±100 for the full control effect; nearly all actives have a fitted effect of over 55% in size
#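 qHTS (up to 57 uM final) was run with 24 h compound exposure of reporter cells at 37 °C. Each well was multiplexed: SteadyGlo luminescence measured ATXN2-luciferase expression after a fluorogenic Gly-Phe-AFC viability readout (25 uM final).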
# DT40 TDP1 no CPT = qHTS for Inhibitors of human tyrosyl-DNA phosphodiesterase 1 (TDP1): qHTS in cells in absence of CPT; 15% of 420,000 active; DT40 Tdp1-/- hTDP1 cells, no CPT, ATP luminescence, 48 h; Potency, µM (titrated, usually from 46.2 µM), without a hit: at the top dose activity change, negative = growth inhibition, hits mostly inhibitors; also: % is scaled to controls: 0 for no effect and ±100 for the full control effect; nearly all actives have a fitted effect of over 55% in size
#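 Camptothecin absent (DMSO only). Human TDP1-complemented DT40 knockout cells, 400 cells/well, 37 °C for minimum 48 hr; ATP measured via CellTiter-Glo, 30 min dark incubation, luminescence.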
# TGFb inhibitor = TGF-b pathway inhibition; 1.2% of 410,000 active; HepG2 CAGA-GFP TGF-b/SMAD3 reporter, GFP fluorescence, 18 h; TGF-beta stimulated, 500 pg/mL final; Potency, µM (top dose mostly 46.1 µM), for the others: at the top dose activity, negative = inhibition, hits mostly inhibitors; AID 588855; also: % is scaled to controls: 0 for no effect and ±100 for the full control effect; nearly all actives have a fitted effect of over 65% in size
#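 Using HEPG2 CAGA-GFP reporter cells at 1000 cells/well, we pinned test compounds, stimulated with recombinant TGF-beta (500 pg/mL final) and measured total well GFP after 18 h.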
# HepG2 tox-1 = counter-screen for TGF-b inhibitors: cytotoxicity in HepG2 cells; HepG2 CAGA-GFP viability, ATP luminescence, 18 h; Potency, µM (titrated, usually from 46.1 µM), inactives show at the top dose activity change, negative = cytotoxicity, usual class: cytotoxic; 0.76% of 410,000 active; AID 588856
#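 HepG2 CAGA-GFP cells (1000/well, DMEM with 1% FBS) received compound, then TGF-beta at 500 pg/mL final, and were incubated 18 hours at 37 degrees C. Viability was read by CellTiter-Glo luminescence. Media-only wells were set as complete cell-killing and DMSO as no toxicity.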
# S2 tox = reduces viability in counter-screen for ATXN expression inhibitors; S2 cells (HEK-293 line with an ATXN2-luciferase reporter) viability, CellTiter-Fluor protease fluorescence, 24 h; Potency, µM (highest dose often 56.7 µM), actives largely listed as cytotoxic; 0.49% of 400,000 active; AID 651635; also: nearly all actives have a fitted effect of over 40% in size
# TGFb confirm = TGF-b pathway inhibition, cherry-pick retest | Potency, µM (highest dose often 46.1 µM), for inactives: at the highest dose activity, negative = inhibition, most hits filed as inhibitors | 63% of 1,600 active | AID 720534 | shares compounds with TGFb inhibitor | HepG2 CAGA-GFP TGF-b reporter, GFP fluorescence, 18 h; cells stimulated with TGF-beta, 500 pg/mL; also: % is scaled to controls: 0 for no effect and ±100 for the full control effect; nearly all actives have a fitted effect of over 65% in size
# HepG2 tox-2 = HepG2 cytotoxicity, TGF-b inhibitor counterscreen | shares compounds with TGFb inhibitor | HepG2 CAGA-GFP viability, ATP luminescence, 18 h; cells stimulated with TGF-beta, 500 pg/mL | Potency, µM (titrated, usually from 46.1 µM), inactives show top-dose activity, negative = cytotoxicity, hits mostly inhibitors | 27% of 1,600 active; also: % is scaled to controls: 0 for no effect and ±100 for the full control effect; nearly all actives have a fitted effect of over 70% in size
# TGFb CCL64 inh = orthogonal confirmation of TGF-b inhibitors in CCL64 cells | shares compounds with TGFb inhibitor | CCL64 CAGA-GFP reporter, TGF-b stimulated, GFP fluorescence, 18 h | Potency, µM (series often up to 46.1 µM), without a hit: at the highest dose activity, negative = inhibition, actives largely listed as inhibitors | 41% of 1,600 active; also: nearly all actives have a fitted effect of over 65% in size
# TGFb COP inh = validation of TGF-b inhibitors in HepG2 COP promoter reporter. shares compounds with TGFb inhibitor. HepG2 COP-GFP TGF-b reporter, GFP fluorescence, 18 h; cells stimulated by added recombinant TGF-beta. Potency, µM (top dose mostly 46.1 µM), inactives show at the highest dose activity, negative = inhibition, usual class: inhibitors. 3% of 1,600 active. AID 720537; also: nearly all actives have a fitted effect of over 70% in size
# * marks the source's active call; other numbers are inactive results; i = inactive; ? = inconclusive; nt = no result given; [ ] = another dose, or the depositor's remark. Calls follow the shape of the dose curve; as a rule, active = well fitted curve in the direction sought with a large enough effect; inconclusive = small, poorly fitted or top-dose-only effect, or another doubt; inactive = no such curve, though single readings can be large; an effect the other way counts as inactive or inconclusive. Potency is read from the fitted curve at half-maximal effect.
SMILES,DT40 TDP1 CPT,ATXN2 expr inh,DT40 TDP1 no CPT,TGFb inhibitor,HepG2 tox-1,S2 tox,TGFb confirm,HepG2 tox-2,TGFb CCL64 inh,TGFb COP inh
CC(Oc1ccc(Cl)cc1Cl)C(=O)NC1=NN(c2ccccc2)C(=O)C1 (centres undefined),4.4%,1.0%,?,17.8µM*,-27.5%,i,?,?,?,61.2%
Cc1ccc(C)c(NS(=O)(=O)c2cc(C(=O)NCCC3=CCCCC3)ccc2C)c1,?,?,?,20µM*,-14.6%,?,?,?,?,37.3%
COc1cccc(-c2ccc3ncnc(N4CCNCC4)c3c2)c1,?,nt,-29.4%,nt,nt,nt,nt,nt,nt,nt
O=C(C[C@@H]1C/C=C\C[C@@H](Cc2ccc(F)cc2)C(=O)OC[C@@H](Cc2ccccc2)NC1=O)N[C@H](CO)Cc1ccccc1,?,3.9%,-23.3%,?,-34.2%,i,3.1%,6.8%,4.3%,-0.3%
COc1ccc2c(c1)/C(=C\c1cccc(/C=C3/C(=O)Nc4ccc(OC)cc43)n1)C(=O)N2,1.64µM*,3.16µM*,1.84µM*,1.26µM*,-37.0%,nt,2.91µM*,2.59µM*,1.46µM*,48.7%
CCCS(=O)(=O)NC(=O)C1(C)CCCN(C(=O)c2cc(-c3ccccc3)cs2)C1 (centres undefined),-13.4%,8.1%,-15.5%,-11.5%,-38.4%,i,nt,nt,nt,nt
O=C(Cn1ncc(Cl)c(Cl)c1=O)N1CCN(S(=O)(=O)c2ccc3ccccc3c2)CC1,2.91µM*,?,4.61µM*,3.98µM*,-53.9%,nt,2.59µM*,2.59µM*,5.17µM*,-22.3%
O=C(Nc1cccnc1)c1ccc([N+](=O)[O-])s1,0.731µM*,?,0.651µM*,10µM*,11.2µM*,i,14.6µM*,23.1µM*,?,?
O=C(c1cc(-c2ccccc2)n[nH]1)N1CCc2c([nH]c3ccccc23)C1c1ccccn1 (centres undefined),18.4µM*,?,20.6µM*,20µM*,-26.5%,?,14.6µM*,?,?,20.2%
COC(C(=O)C(O)C(C)O)C1Cc2cc3cc(OC4CC(OC5CC(O)C(O)C(C)O5)C(O)C(C)O4)c(C)c(O)c3c(O)c2C(=O)C1OC1CC(OC2CC(OC3CC(O)C(OC)C(C)O3)C(O)C(C)O2)C(O)C(C)O1 (centres undefined),0.103µM*,10µM*,0.146µM*,1µM*,16.6%,?,0.366µM*,0.092µM*,1.64µM*,16.0%
O=c1c(Br)c(Br)cnn1-c1ccccc1,4.11µM*,5.32µM*,3.66µM*,10µM*,12.6µM*,nt,4.61µM*,8.2µM*,4.61µM*,?
CCC(C)NS(=O)(=O)c1ccc(NC(=O)C(Sc2ccccc2)c2ccccc2)cc1 (centres undefined),?,?,?,12.6µM*,-25.2%,?,?,?,?,53.5%
Fc1ccc(/C=N/NC(=S)NCCc2ccccc2)cc1F,?,2.7%,?,?,-27.5%,i,nt,nt,nt,nt
O=S(=O)(CCOc1ccccc1)c1nc2ccccc2[nH]1,?,31.0%,23.1µM*,15.8µM*,-33.0%,i,6.51µM*,23.1µM*,16.4µM*,?
O=C(Nc1ccc(Cl)cc1)/C(=C/c1cccc(O)c1)c1nc2ccccc2s1,5.17µM*,8.91µM*,4.61µM*,2.82µM*,-81.8%,nt,8.2µM*,13µM*,4.11µM*,-15.7%
CCCCN(C(=O)c1cccc2c(=O)c(C)c(-c3ccccc3)oc12)c1ccccc1,16.4µM*,?,8.2µM*,14.1µM*,-9.5%,i,10.3µM*,?,?,41.1%
COc1cc(/C=C2/C=Cc3ccccc32)ccc1N(C)C,?,nt,?,-0.8%,-48.0%,nt,nt,nt,nt,nt
CCN(CC(O)Cn1c2ccccc2c2ccccc21)S(=O)(=O)c1ccc(C)cc1 (centres undefined),29.1µM*,-24.5%,?,10µM*,-73.4%,i,20.6µM*,?,?,58.8%
O=C(NC1CC2CCC(C1)N2C(=O)NCc1ccccc1)C1CC1 (centres undefined),4.8%,2.7%,-0.3%,11.1%,1.3%,i,nt,nt,nt,nt
Cc1ccc(NC(=S)NCCc2c[nH]c3ccccc23)c(C)c1,13µM*,nt,20.6µM*,10µM*,-46.2%,nt,-20.9%,-23.0%,?,20.3%
O=C1Nc2ccccc2N=C(c2ccc3c(c2)OCO3)C1N(C(=O)c1ccc2ccccc2c1)C1CC1 (centres undefined),16.4µM*,2.4%,20.6µM*,12.6µM*,-0.3%,?,23.1µM*,?,16.4µM*,50.7%
CC1CCN(C(=O)Cn2cc(SCC(=O)NCc3ccccc3)c3ccccc32)CC1,?,nt,?,0.0%,-21.2%,nt,nt,nt,nt,nt
OC(CNCC(c1ccc(Cl)cc1Cl)c1c[nH]c2ccccc12)c1ccccc1 (centres undefined),?,?,13µM*,7.08µM*,-112.3%,?,?,16.4µM*,?,?
COc1ccc2c(c1)c1c(c(=O)n(-c3ccccc3)c(=O)n1CC(=O)NCCC1=CCCCC1)n2C,-19.6%,12.9%,-0.7%,-1.3%,-17.4%,i,nt,nt,nt,nt
COc1ccc(C(=O)NCC(=O)N2CCN(C(=O)c3ccco3)CC2)cc1[N+](=O)[O-],-12.1%,7.8%,7.8%,-5.5%,5.0%,i,nt,nt,nt,nt
Nn1cnnc1N/N=C/c1ccc(F)cc1,?,nt,-7.1%,?,-118.7%,?,nt,nt,nt,nt
